NIH3T3 tox: Cytotoxic Profiling in NIH 3T3 Cell Line of Diverse Libraries Using Quantitative High-Throughput Screening; NIH 3T3 viability, CellTiter-Glo ATP luminescence, 48-72 h; Potency, µM (titrated, usually from 96.7 µM), inactives show at the top dose activity change, negative = cytotoxicity, hits mostly inhibitors; AID 1345082, 2018; hit rate 4.3% among 94,000; note: nearly all actives have a fitted effect of over 55% in size
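Cytotoxicity was measured by CellTiter-Glo ATP luminescence after 48 or 72 h compound exposure at 37 °C. Mouse NIH 3T3 fibroblasts were seeded at 400 cells/well and dosed by 23 nL pin transfer.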
hNpr1 antagonist: Natriuretic polypeptide receptor (hNpr1) antagonism - Primary qHTS | Atrial natriuretic peptide receptor 1 (Homo sapiens), P16066 | HEK293 hNpr1 GloSensor cGMP, ANP-stimulated luminescence | Potency, µM (series often up to 46.3 µM), for the others: top-dose activity change, negative = inhibition, most hits filed as inhibitors | hit rate 1.6% among 76,000; calls by dose curve; note: nearly all actives have a fitted effect of over 60% in size
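Compound pre-incubated 30 min at room temperature on GloSensor-loaded HEK293 cells stably carrying hNpr1 and the pGS-40F cGMP biosensor. Stimulation uses hNppA at 0.1 nM final; luminescence is taken at baseline and 20 min post-agonist.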
GPT2 inh: Primary qHTS assay for inhibitors of Glutamate pyruvate transaminase 2 (GPT2). Recombinant GPT2, coupled pyruvate oxidase/HRP Amplex Red fluorescence. Potency, µM (series often up to 57.7 µM), without a hit: at the highest dose activity change, negative = inhibition, actives largely listed as inhibitors. AID 1671188, 2021. hit rate 0.25% among 100,000. Alanine aminotransferase 2 (Homo sapiens), Q8TD30; note: nearly all actives have a fitted effect of over 60% in size
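Fluorescence of coupled pyruvate oxidase/HRP/Amplex Red system (50uM Amplex, 30 min, dark) reports pyruvate formed by GPT2. Enzyme reaction: 10ng/uL GPT2, 2mM L-alanine, 250uM a-KG, 30 min room temperature, pH 7.5; 50uM AOA control.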
HEK293 tox: Cytotoxic Profiling in HEK 293 Cell Line of Diverse Libraries Using Quantitative High-Throughput Screening | HEK 293 viability, ATP luminescence (CellTiter-Glo), 48-72 h | Potency, µM (doses to about 115 µM), inactives show at the top dose activity change, negative = cytotoxicity, usual class: inhibitors | hit rate 6.6% among 94,000 | AID 1345083, 2018; note: nearly all actives have a fitted effect of over 60% in size
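Read-out: CellTiter-Glo ATP luminescence. Cells: HEK 293, 250 cells/well. Exposure: 48 or 72 hr, 37 degree Celsius.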
Luciferase inh: Firefly luciferase inhibition profiling of diverse chemical library using quantitative high-throughput screening; Luciferin 4-monooxygenase (Photinus pyralis), P08659; purified P. pyralis luciferase, luminescence, biochemical; Potency, µM (top dose mostly 115 µM), most hits filed as inhibitors; hit rate 2.5% among 76,000; AID 1347043, 2019; note: nearly all actives have a fitted effect of over 65% in size
Target sequence (P08659 whole entry, looked up): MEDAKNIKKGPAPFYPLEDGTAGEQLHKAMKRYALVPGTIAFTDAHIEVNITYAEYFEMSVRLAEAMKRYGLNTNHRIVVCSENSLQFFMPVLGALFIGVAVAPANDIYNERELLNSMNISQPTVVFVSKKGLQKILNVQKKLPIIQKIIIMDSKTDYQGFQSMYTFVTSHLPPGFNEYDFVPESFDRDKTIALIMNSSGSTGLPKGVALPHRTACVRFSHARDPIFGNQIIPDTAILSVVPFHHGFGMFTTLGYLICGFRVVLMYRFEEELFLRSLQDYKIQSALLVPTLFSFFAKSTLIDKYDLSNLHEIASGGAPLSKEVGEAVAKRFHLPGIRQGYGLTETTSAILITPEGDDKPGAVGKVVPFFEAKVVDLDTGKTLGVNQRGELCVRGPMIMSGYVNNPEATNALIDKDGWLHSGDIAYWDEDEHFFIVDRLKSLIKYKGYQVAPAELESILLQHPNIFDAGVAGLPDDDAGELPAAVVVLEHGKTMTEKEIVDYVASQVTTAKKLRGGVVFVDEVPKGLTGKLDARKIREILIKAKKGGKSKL
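Purified 10nM P. pyralis luciferase with 10uM D-luciferin and 10uM ATP in 50mM Tris acetate pH 7.5, 10mM Mg acetate, 0.01% Tween-20, 0.05% BSA. qHTS titration; luminescence read by CCD imager.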
An asterisk follows results filed as active; [ ] = dose if it differs, or a comment. Rows were chosen to be rich in hits. Some 10% of all compounds tested hit in one or more screens of this group. Unless noted, calls come from the whole dose curve; as a rule, active = well fitted curve in the direction sought with a large enough effect; inconclusive = small, poorly fitted or top-dose-only effect, or another doubt; inactive = no such curve, though single readings can be large; an effect the other way counts as inactive or inconclusive. % is set by controls: 0 for no effect and ±100 for the full control effect; potency is the fitted concentration of half-maximal effect.

Screening O=C(C[C@H]1NC(=O)c2ccccc2NC1=O)Nc1nc(-c2ccncc2)cs1 returned NIH3T3 tox inconclusive, hNpr1 antagonist 3.2%, GPT2 inh inactive, HEK293 tox -5.9% and Luciferase inh inactive.
For COCc1ccc2c(c1)c(OC(C)(C)C(=O)NCCc1ccccn1)nn2Cc1ccccc1 the results were NIH3T3 tox inconclusive, hNpr1 antagonist -11.1%, GPT2 inh 1.3%, HEK293 tox inconclusive and Luciferase inh inactive.
For Cc1nn2c(c1-c1cccnc1N1CCOCC1)N(CC1CC1)CCC2 the results were NIH3T3 tox 39.8µM*, hNpr1 antagonist -4.5%[70.6 µM], GPT2 inh -2.4%[88.5 µM], HEK293 tox inconclusive and Luciferase inh inactive.
`O=[S+]([O-])(Nc1ccccc1)c1ccc2c(c1)OCCN(Cc1ccc(F)cc1)C2` gave NIH3T3 tox 50.1µM*, hNpr1 antagonist inconclusive, GPT2 inh 3.6%[88.5 µM], HEK293 tox 70.8µM* and Luciferase inh inactive.
`CN(C)c1ccc(-c2ccnc(N[C@H]3CO[C@H]4[C@@H]3OC[C@H]4OC(=O)Nc3cccc(C(F)(F)F)c3)n2)cc1` gave NIH3T3 tox inconclusive, hNpr1 antagonist -15.1%, GPT2 inh -16.5%, HEK293 tox 31.6µM* and Luciferase inh inactive.
`CCC(=O)N1Cc2ccccc2CC2(CCN(CC3CCOCC3)C2)C1` (stereo not drawn) gave NIH3T3 tox -29.1%, GPT2 inh inconclusive and HEK293 tox -21.1%.
For O=C1[C@@H]2C[C@@H](CN2Cc2ccc(F)c(F)c2)Oc2ccccc2N1Cc1ccccn1 the results were NIH3T3 tox inconclusive, hNpr1 antagonist -10.1%[70.6 µM], GPT2 inh inconclusive, HEK293 tox inconclusive and Luciferase inh inactive.
Screening CNC(=O)c1cc(C2CC2)nc2c1c(C1CCCN([S+](=O)([O-])c3c(C)noc3C)C1)nn2C (stereo not drawn) returned NIH3T3 tox -18.4% and HEK293 tox inconclusive.
O=[S+]([O-])(NC1CCN(Cc2cccc(-c3cccs3)c2)CC1)c1ccccc1 was read as NIH3T3 tox 39.8µM*, GPT2 inh -13.7% and HEK293 tox 44.7µM*.
COc1cccc(CNC(=O)c2cc(-c3ccsc3)nc3c2cnn3C)c1 was read as NIH3T3 tox 25.1µM*, GPT2 inh inactive and HEK293 tox 56.2µM*.
Screening Cc1noc(C)c1-c1cc2c(cc(C)n2C)c(-c2ccccc2)n1 returned NIH3T3 tox 50.1µM*, hNpr1 antagonist 1.3%[70.6 µM], GPT2 inh inconclusive, HEK293 tox inconclusive and Luciferase inh inactive.
Screening O=C(c1cccc(F)c1)N1CCCC(c2noc(COc3ccccc3F)n2)C1 (stereo not drawn) returned NIH3T3 tox inconclusive, hNpr1 antagonist -6.8%, GPT2 inh inactive, HEK293 tox 70.8µM* and Luciferase inh inactive.
`CC(C)C[C@@H]1N[C@H](C(=O)NCc2ccccc2)Cc2cn(Cc3ccncc3)c3cccc1c23` gave NIH3T3 tox inconclusive, hNpr1 antagonist -4.8%, GPT2 inh -3.1%, HEK293 tox inconclusive and Luciferase inh inactive.
Screening COc1ccc(-c2n[nH]c3c2CC(=O)N(Cc2ccccn2)C3)cc1F returned NIH3T3 tox inconclusive, hNpr1 antagonist -0.2%[70.6 µM], GPT2 inh 4.2%[88.5 µM], HEK293 tox inconclusive and Luciferase inh inactive.
COc1ccc(C(=O)Nc2ccc(C(O)[C@H]3COCC(=O)N3CC(C)C)cc2)cc1 (stereo partly drawn) was read as NIH3T3 tox 3.2%[174 µM], hNpr1 antagonist -1.6%[70.6 µM], GPT2 inh -6.9%[88.5 µM], HEK293 tox inconclusive and Luciferase inh 25.1µM*.
For CC(C)CCN1CC[C@H](c2nc3ccccc3[nH]2)C1 the results were NIH3T3 tox -28.7%[230 µM], hNpr1 antagonist -4.5%[70.6 µM], GPT2 inh 2.4%[88.5 µM], HEK293 tox inconclusive and Luciferase inh 35.5µM*.
Screening CN(C)C(=O)N1CCN(C(=O)c2nc3cccnc3n(Cc3ccccc3)c2=O)CC1 returned NIH3T3 tox -6.6%, GPT2 inh inactive and HEK293 tox -12.2%.
Screening Cc1ccc(C)c(-c2cc3c(=O)n(CCNC(=O)c4ccccc4Cl)ccn3n2)c1 returned NIH3T3 tox 35.5µM*, hNpr1 antagonist -17.8%, GPT2 inh inactive, HEK293 tox 44.7µM* and Luciferase inh inactive.
`Cc1cn2nc(C(=O)N3CCC(NC(=O)c4cccc(N(C)C)c4)CC3)cc2c(=O)[nH]1` gave NIH3T3 tox -20.2%, hNpr1 antagonist -0.4%, GPT2 inh inactive, HEK293 tox -12.0% and Luciferase inh 35.5µM*.
Screening Cc1ccc(-c2cccc(CN3CCCC(NC(=O)c4ccncc4)C3)c2)cc1Cl (stereo not drawn) returned NIH3T3 tox inconclusive, GPT2 inh -4.3% and HEK293 tox inconclusive.
Screening O=C(c1cc(COc2c(F)cccc2F)on1)N1CCCCC1CCc1ccccc1 (stereo not drawn) returned NIH3T3 tox -24.6%, hNpr1 antagonist -4.9%, GPT2 inh 3.9%, HEK293 tox -16.4% and Luciferase inh inactive.
Screening COc1ncc(-c2cc(C(=O)NCc3c(C)cc(C)[nH]c3=O)c3c(c2)N(C(C)C)CCO3)cn1 returned NIH3T3 tox -29.6%, hNpr1 antagonist 4.0%, GPT2 inh inactive, HEK293 tox inconclusive and Luciferase inh inactive.
`CCOC(=O)C[C@@H]1C[C@@H](C(C)C)[C@H](CNC(=O)c2ccncc2)C=C1C` gave NIH3T3 tox inconclusive, hNpr1 antagonist inconclusive, GPT2 inh -14.9%[88.5 µM], HEK293 tox 89.1µM* and Luciferase inh inactive.
For CCOc1ccccc1C(=O)Nc1cccc(-c2nnc3n2CCCC3)c1 the results were NIH3T3 tox 39.8µM*, hNpr1 antagonist -1.6%, GPT2 inh inactive, HEK293 tox inconclusive and Luciferase inh inactive.
For Cn1nccc1C(=O)N1CCC2(CC1)NCCc1c2[nH]c2ccccc12 the results were NIH3T3 tox -30.2%, hNpr1 antagonist 6.3%, GPT2 inh 3.7%, HEK293 tox inconclusive and Luciferase inh inactive.
`COc1ccc2cc(C3CN(C(=O)c4cccn4C)CCO3)ccc2c1` (stereo not drawn) gave NIH3T3 tox 39.8µM*, hNpr1 antagonist 15.8µM*, GPT2 inh inconclusive, HEK293 tox inconclusive and Luciferase inh 4.47µM*.
For O=C(NCCN1CCCCC1)c1ccc(-c2ccc(N3CCCCC3)nc2)cc1 the results were NIH3T3 tox 20µM*, hNpr1 antagonist -2.7%, GPT2 inh inactive, HEK293 tox inconclusive and Luciferase inh inconclusive.
